From PubChem BioAssay (NCATS)
Inconclusive results are not listed. Calls of active or inactive are those of the source. The call rests on the fitted dose curve; in most records, active means well fitted curve in the direction sought with a large enough effect; inconclusive means small, poorly fitted or top-dose-only effect, or another doubt; inactive means no such curve, though single readings can be large; an effect the other way counts as inactive or inconclusive.

Assays:
MCC-26 = experiment: qHTS assay to identify novel small-molecules to repurpose for Merkel cell carcinoma treatment (AID 1296009); settings: MCC and control cell lines, CellTiter-Glo viability, 72 h; series mostly up to 46 µM; further: nearly all actives have a fitted effect of over 60% in size
How it was run: (§1)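 Luminescence from CellTiter-Glo, read 10 min after addition at room temperature, reported viability following a 72 hr, 37 degree celsius treatment with NPC or MIPE compounds in titration; values normalized to plate controls.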

MKL-1 = experiment: as above; settings: MCC and control cell lines, CellTiter-Glo viability, 72 h; series mostly up to 46 µM
How it was run: as §1

MKL-2 = experiment: as above; settings: MCC and control cell lines, CellTiter-Glo viability, 72 h; series mostly up to 46 µM
How it was run: as §1

UISO = experiment: as above; settings: MCC and control cell lines, CellTiter-Glo viability, 72 h; series mostly up to 46 µM
How it was run: as §1

WaGa = experiment: as above; settings: MCC and control cell lines, CellTiter-Glo viability, 72 h; series mostly up to 46 µM
How it was run: as §1

C33A = experiment: Primary qHTS to identify gynecologic anti-cancer compounds using libraries of approved drugs and bioactive compounds (AID 1345084); settings: Gynecologic cancer cell panel viability, ATPlite luminescence, 48 h; series mostly up to 57.5 µM; further: nearly all actives have a fitted effect of over 55% in size
How it was run: (§2)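 Luminescence from the ATPlite ATP-monitoring reagent indicates viable cell number; lower signal means cytotoxicity. Cells received compound 16 h after seeding and were exposed for 48 h across five concentrations.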

CAOV3 = experiment: as above; settings: Gynecologic cancer cell panel viability, ATPlite luminescence, 48 h; series mostly up to 57.5 µM
How it was run: as §2

CASKI = experiment: as above; settings: Gynecologic cancer cell panel viability, ATPlite luminescence, 48 h; series mostly up to 57.5 µM
How it was run: as §2

Es-2 = experiment: as above; settings: Gynecologic cancer cell panel viability, ATPlite luminescence, 48 h; series mostly up to 57.5 µM
How it was run: as §2

Hek293T = experiment: as above; settings: Gynecologic cancer cell panel viability, ATPlite luminescence, 48 h, control line for the selectivity index; series mostly up to 57.5 µM
How it was run: as §2

JEG-3 = experiment: as above; settings: Gynecologic cancer cell panel viability, ATPlite luminescence, 48 h; series mostly up to 57.5 µM
How it was run: as §2

OV90 = experiment: as above; settings: Gynecologic cancer cell panel viability, ATPlite luminescence, 48 h; series mostly up to 57.5 µM
How it was run: as §2

PA-1 = experiment: as above; settings: Gynecologic cancer cell panel viability, ATPlite luminescence, 48 h; series mostly up to 57.5 µM
How it was run: as §2

SKOV3 = experiment: as above; settings: Gynecologic cancer cell panel viability, ATPlite luminescence, 48 h; series mostly up to 57.5 µM
How it was run: as §2

Tov-21-G = experiment: as above; settings: Gynecologic cancer cell panel viability, ATPlite luminescence, 48 h; series mostly up to 57.5 µM
How it was run: as §2

Tov112D = experiment: as above; settings: Gynecologic cancer cell panel viability, ATPlite luminescence, 48 h; series mostly up to 57.5 µM
How it was run: as §2

[1] = Drug repurposing screens with cells derived from glioblastoma tumor samples (AID 1345199); settings: GBM patient neurospheres viability, ATP luminescence, 48 h; further: nearly all actives have a fitted effect of over 40% in size
How it was run: (§3)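 Primary testing used CD133+ neurospheres from four GBM patients, seven concentrations, 48 h exposure and ATP-based viability; confirmation added three slower-growing patient lines.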

HeLa = experiment: Primary qHTS to identify gynecologic anti-cancer compounds using libraries of approved drugs and bioactive compounds (AID 1345084); settings: Gynecologic cancer cell panel viability, ATPlite luminescence, 48 h; series mostly up to 57.5 µM; further: nearly all actives have a fitted effect of over 55% in size
How it was run: as §2

astro = experiment: Drug repurposing screens with cells derived from glioblastoma tumor samples (AID 1345199); settings: viability, ATP luminescence, 48 h; series mostly up to 45.9 µM; further: nearly all actives have a fitted effect of over 40% in size
How it was run: as §3

[2] = at 45.9 µM (top of the series), tumour line B
[3] = at 45.9 µM (top of the series), tumour line D
[4] = at 46 µM (top of the series), tumour line A
[5] = at 46.1 µM (top of the series), tumour line C
On the % scale 0 is the no-effect control and ±100 the full control effect; potency means the concentration at half of the fitted maximal effect.

Cc1ccc(Cl)c(Nc2ccccc2C(=O)O)c1Cl
inactive: Potency (MCC-26) | Potency (MKL-1) | Potency (MKL-2) | Potency (UISO) | Potency (WaGa) | Potency (C33A) | Potency (CAOV3) | Potency (CASKI) | Potency (Es-2) | Potency (Hek293T) | Potency (JEG-3) | Potency (OV90) | Potency (PA-1) | Potency (SKOV3) | Potency (Tov-21-G) | Potency (Tov112D) | activity, negative = cell killing [1, 2] -5.7% | activity, negative = cell killing [1, 3] -0.35% | activity, negative = cell killing [1, 4] -28.2% | activity, negative = cell killing [1, 5] -24.9%

NC(N)=N/N=C/c1c(Cl)cccc1Cl
inactive: Potency (MCC-26) | Potency (MKL-1) | Potency (MKL-2) | Potency (UISO) | Potency (C33A) | Potency (CAOV3) | Potency (CASKI) | Potency (Es-2) | Potency (HeLa) | Potency (Hek293T) | Potency (JEG-3) | Potency (PA-1) | Potency (Tov-21-G) | Potency (Tov112D) | activity, negative = cell killing [1, 5] 0.325%
active: Potency ([1]; tumour line A) 15.8 µM

CCCN(CCC)CCc1cccc2c1CC(=O)N2
inactive: Potency (MCC-26) | Potency (MKL-1) | Potency (MKL-2) | Potency (UISO) | Potency (WaGa) | Potency (C33A) | Potency (CASKI) | Potency (Es-2) | Potency (HeLa) | Potency (Hek293T) | Potency (JEG-3) | Potency (OV90) | Potency (PA-1) | Potency (SKOV3) | Potency (Tov-21-G) | Potency (Tov112D) | activity, negative = cell killing [1, 2] -4.59% | activity, negative = cell killing [1, 3] 4.33% | activity, negative = cell killing [1, 5] 2.12%

CN(C)CC[C@@H](c1ccc(Br)cc1)c1ccccn1
active: Potency ([1]; tumour line A) 11.2 µM
inactive: Potency (MCC-26) | Potency (MKL-1) | Potency (MKL-2) | Potency (UISO) | Potency (WaGa) | Potency (C33A) | Potency (CAOV3) | Potency (CASKI) | Potency (Es-2) | Potency (HeLa) | Potency (Hek293T) | Potency (JEG-3) | Potency (PA-1) | Potency (SKOV3) | Potency (Tov-21-G) | Potency (Tov112D) | activity, negative = cell killing [1, 2] -11% | activity, negative = cell killing [1, 5] 2.86% | Potency (astro)

CCN(CC)CCNC(=O)c1cc(S(C)(=O)=O)ccc1OC
inactive: Potency (MCC-26) | Potency (MKL-1) | Potency (MKL-2) | Potency (UISO) | Potency (WaGa) | Potency (C33A) | Potency (CAOV3) | Potency (CASKI) | Potency (Es-2) | Potency (HeLa) | Potency (JEG-3) | Potency (OV90) | Potency (PA-1) | Potency (SKOV3) | Potency (Tov-21-G) | Potency (Tov112D) | activity, negative = cell killing ([1]; at 20 µM (top of the series), tumour line C) -10.9% | activity, negative = cell killing ([1]; at 21.2 µM (top of the series), tumour line B) -7.73% | activity, negative = cell killing ([1]; at 21.2 µM (top of the series), tumour line D) -4.2%

CCN(CC)CCOCCOC(=O)C1(c2ccccc2)CCCC1
inactive: Potency (MCC-26) | Potency (MKL-1) | Potency (MKL-2) | Potency (UISO) | Potency (C33A) | Potency (CAOV3) | Potency (CASKI) | Potency (Es-2) | Potency (HeLa) | Potency (Hek293T) | Potency (JEG-3) | Potency (OV90) | Potency (PA-1) | Potency (SKOV3) | Potency (Tov-21-G) | Potency (Tov112D) | activity, negative = cell killing [1, 5] -28.4%
active: Potency ([1]; tumour line A) 2.24 µM | Potency ([1]; tumour line D) 12.6 µM

CCCCNC(=O)NS(=O)(=O)c1ccc(C)cc1
inactive: Potency (MCC-26) | Potency (MKL-1) | Potency (MKL-2) | Potency (UISO) | Potency (WaGa) | Potency (C33A) | Potency (CASKI) | Potency (Es-2) | Potency (HeLa) | Potency (Hek293T) | Potency (JEG-3) | Potency (OV90) | Potency (PA-1) | Potency (SKOV3) | Potency (Tov-21-G) | Potency (Tov112D) | activity, negative = cell killing [1, 2] -7.32% | activity, negative = cell killing [1, 3] -11.9% | activity, negative = cell killing [1, 4] -4.33% | activity, negative = cell killing [1, 5] 8.27% | Potency (astro)

COc1cc(Cc2cnc(N)nc2N)cc(OC)c1OC
inactive: Potency (MCC-26) | Potency (MKL-1) | Potency (MKL-2) | Potency (UISO) | Potency (WaGa) | Potency (C33A) | Potency (CAOV3) | Potency (CASKI) | Potency (Es-2) | Potency (Hek293T) | Potency (JEG-3) | Potency (OV90) | Potency (PA-1) | Potency (Tov-21-G) | Potency (Tov112D) | activity, negative = cell killing [1, 2] 10.7% | activity, negative = cell killing [1, 3] -9.7% | activity, negative = cell killing [1, 5] -10.9% | Potency (astro)

Cc1ccc(S(=O)(=O)NC(=O)NN2CCCCCC2)cc1
inactive: Potency (MCC-26) | Potency (MKL-1) | Potency (MKL-2) | Potency (UISO) | Potency (WaGa) | Potency (C33A) | Potency (CAOV3) | Potency (CASKI) | Potency (Es-2) | Potency (Hek293T) | Potency (JEG-3) | Potency (OV90) | Potency (PA-1) | Potency (SKOV3) | Potency (Tov-21-G) | Potency (Tov112D) | activity, negative = cell killing [1, 2] 5.62% | activity, negative = cell killing [1, 3] 15.6% | activity, negative = cell killing [1, 4] -3.14% | activity, negative = cell killing [1, 5] -5.87%

C[n+]1cc2c3c(ccc2c2ccc4cc5c(cc4c21)OCO5)OCO3
active: Potency (MCC-26) 3.66 µM | Potency (MKL-1) 1.46 µM | Potency (MKL-2) 0.651 µM | Potency (UISO) 1.3 µM | Potency (WaGa) 1.03 µM | Potency (C33A) 2 µM | Potency (Es-2) 8.91 µM | Potency (HeLa) 8.91 µM | Potency (Hek293T) 8.91 µM | Potency (OV90) 11.2 µM | Potency (PA-1) 5.01 µM | Potency (SKOV3) 3.55 µM | Potency (Tov-21-G) 7.94 µM | Potency (Tov112D) 10 µM | Potency (astro) 4.47 µM

NC1=NCC2c3ccccc3Cc3ccccc3N12 (configuration not stated)
inactive: Potency (MCC-26) | Potency (MKL-1) | Potency (MKL-2) | Potency (UISO) | Potency (WaGa) | Potency (C33A) | Potency (CAOV3) | Potency (CASKI) | Potency (Es-2) | Potency (HeLa) | Potency (Hek293T) | Potency (JEG-3) | Potency (PA-1) | Potency (SKOV3) | Potency (Tov-21-G) | activity, negative = cell killing [1, 2] -23.2% | Potency (astro)
active: Potency ([1]; tumour line A) 12.6 µM

CC(C)(C)NCC(O)c1cc(O)cc(O)c1 (configuration not stated)
inactive: Potency (MCC-26) | Potency (MKL-1) | Potency (MKL-2) | Potency (UISO) | Potency (WaGa) | Potency (C33A) | Potency (CAOV3) | Potency (CASKI) | Potency (Es-2) | Potency (HeLa) | Potency (Hek293T) | Potency (JEG-3) | Potency (PA-1) | Potency (SKOV3) | Potency (Tov-21-G) | Potency (Tov112D) | activity, negative = cell killing [1, 2] 0.586% | activity, negative = cell killing [1, 3] -16.8% | activity, negative = cell killing [1, 4] -15.6% | activity, negative = cell killing [1, 5] -15.7% | Potency (astro)
